Test results as given in PubChem BioAssay (NCI).
About 83,000 compounds went through this panel and 20% of them were active in at least one assay; those are over-represented in the sample as a whole.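 Testing used 96-well plates and a 48-hour single-concentration exposure. Example: -40 means 40% of the starting cells died.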 A number with no mark means an inactive call. The source made the active and inactive calls. Rule for the calls: active = growth percent below 10; inactive = the rest.

Key:
Assay in all cases: NCI-60 one-dose screen, 48 h (100 = growth as untreated, 0 = no growth, -100 = all killed)
Details in all cases: 10 µM
[1] = tested on: SR leukemia
[2] = tested on: RPMI-8226 leukemia
[3] = tested on: OVCAR-8 ovarian
[4] = tested on: OVCAR-5 ovarian
[5] = tested on: OVCAR-4 ovarian
[6] = tested on: SK-OV-3 ovarian
[7] = tested on: OVCAR-3 ovarian
[8] = tested on: HS 578T breast
[9] = tested on: NCI/ADR-RES ovarian
[10] = tested on: T-47D breast
[11] = tested on: BT-549 breast
[12] = tested on: MDA-MB-435 melanoma
[13] = tested on: SW-620 colon
[14] = tested on: MCF7 breast
[15] = tested on: HCT-116 colon
[16] = tested on: HCC-2998 colon
[17] = tested on: KM12 colon

Compound	growth [1]	growth [2]	growth [3]	growth [4]	growth [5]	growth [6]	growth [7]	growth [8]	growth [9]	growth [10]	growth [11]	growth [12]	growth [13]	growth [14]	growth [15]	growth [16]	growth [17]
Nc1c(CNCc2nnn(Cc3ccccc3)c2N)nnn1Cc1ccccc1	90%	94.7%	99.8%	95.5%	92.1%	114%	107%	99%	97.2%	101%	105%	107%	95.9%	101%	103%	98.7%	98.3%
COc1cc(-c2nc3ccccc3[nH]2)ccc1OCC(=O)N=Nc1c(O)[nH]c2ccccc12	-5.28% (active)	25.8%	49.1%	109%	76.4%	101%	79.6%	83.7%	109%	32.6%	104%	79.1%	64.8%	28%	31.6%	96.1%	27%
Cc1nc2cc(-n3c(-c4ccc(F)cc4)nc4ccccc4c3=O)ccc2n1Cc1ccccc1	-7.66% (active)	37.5%	13%	65.2%	-18.3% (active)	58.8%	-18.7% (active)	5.86% (active)	6.09% (active)	-29% (active)	2.3% (active)	-32.6% (active)	11.6%	-24.9% (active)	-18.8% (active)	61.7%	18.7%
N#CN1CC[C@H](C(=O)Nc2ncc(-c3ccccc3)s2)C1	0.907% (active)	3.84% (active)	2.85% (active)	1.27% (active)	-6.05% (active)	5.15% (active)	-32.5% (active)	-7.39% (active)	4.61% (active)	-44% (active)	-5.31% (active)	0.958% (active)	5.19% (active)	3.54% (active)	-3.16% (active)	-11.1% (active)	-6.3% (active)
CCOC(=O)c1cc2c(n1Cc1cc(OC)cc(OC)c1)-c1oncc1CC2	18%	39.5%	26.8%	49%	48.9%	5.06% (active)	-51.2% (active)	-1.17% (active)	0.862% (active)	54.8%	39.5%	-37% (active)	34.9%	16.6%	14.2%	19.4%	19.5%
C[C@H](NC(=O)[C@@H]1CSSC[C@@H](NC(=O)Cc2nc3ccccc3cc2O)C(=O)NCC(=O)N1C)c1ccccc1	-3.15% (active)	87.2%	95.2%	104%	63.6%	88.4%	99%	94.2%	101%	77.1%	83.8%	70.7%	94%	51.7%	44.7%	94.9%	56%
COc1ccc(-c2nc(SCC(=O)c3ccc(Br)cc3)[nH]c(=O)c2C#N)cc1	94.5%	104%	106%	102%	120%	113%	99.3%	96.4%	110%	93.9%	94.2%	100%	106%	100%	97.4%	104%	96.9%
CCc1ccc(-c2nnc(COc3ccc(-c4nc5ccccc5[nH]4)cc3OC)o2)cc1	-8.81% (active)	52.1%	40.9%	96.6%	-36.2% (active)	100%	4.63% (active)	14.4%	69.2%	87.9%	51.7%	56.7%	58.1%	33.5%	28.9%	81.6%	58%
O=C1CC[C@@H](C(=O)N[C@H]2CSSC[C@@H](C(=O)NCCc3ccccc3)NC(=O)[C@H](Cc3ccccc3)NC(=O)[C@@H]3CCCN3C(=O)[C@@H]3CCCN3C2=O)N1	94.5%	108%	104%	90.4%	105%	97.5%	104%	101%	99.8%	25.3%	106%	109%	102%	95.8%	95.8%	94.3%	105%
CCN(CC)CCOC(=O)c1ccc(NC(=O)Nc2cccc(Cl)c2)cc1	96.5%	103%	97.6%	105%	107%	102%	97.6%	100%	97.5%	87.1%	92.9%	103%	104%	95%	95%	99.7%	98%
